These results are taken from ChEMBL document CHEMBL3988442, “University of Dundee, Small-Polar-MMV Screening Library” (2021).

The structures appear in SMILES notation. For some of these results: Potency and affinity values are given separately.

Common to all, as to design: scale not given: direction of the effect not stated beside the values
For assay [1], the target named is Protein translocase subunit SecA (Escherichia coli (strain K12)) (UniProt P10408). Description: Assay to Identify E. coli SecA ATPase Inhibitors. The note with it: 30 µM. The format is functional.
Assay [2] addresses T1, Ubiquitin-activating enzyme e1, putative (Leishmania donovani (strain BPK282A1)) (UniProt E9BSI1).
T1 sequence (whole entry): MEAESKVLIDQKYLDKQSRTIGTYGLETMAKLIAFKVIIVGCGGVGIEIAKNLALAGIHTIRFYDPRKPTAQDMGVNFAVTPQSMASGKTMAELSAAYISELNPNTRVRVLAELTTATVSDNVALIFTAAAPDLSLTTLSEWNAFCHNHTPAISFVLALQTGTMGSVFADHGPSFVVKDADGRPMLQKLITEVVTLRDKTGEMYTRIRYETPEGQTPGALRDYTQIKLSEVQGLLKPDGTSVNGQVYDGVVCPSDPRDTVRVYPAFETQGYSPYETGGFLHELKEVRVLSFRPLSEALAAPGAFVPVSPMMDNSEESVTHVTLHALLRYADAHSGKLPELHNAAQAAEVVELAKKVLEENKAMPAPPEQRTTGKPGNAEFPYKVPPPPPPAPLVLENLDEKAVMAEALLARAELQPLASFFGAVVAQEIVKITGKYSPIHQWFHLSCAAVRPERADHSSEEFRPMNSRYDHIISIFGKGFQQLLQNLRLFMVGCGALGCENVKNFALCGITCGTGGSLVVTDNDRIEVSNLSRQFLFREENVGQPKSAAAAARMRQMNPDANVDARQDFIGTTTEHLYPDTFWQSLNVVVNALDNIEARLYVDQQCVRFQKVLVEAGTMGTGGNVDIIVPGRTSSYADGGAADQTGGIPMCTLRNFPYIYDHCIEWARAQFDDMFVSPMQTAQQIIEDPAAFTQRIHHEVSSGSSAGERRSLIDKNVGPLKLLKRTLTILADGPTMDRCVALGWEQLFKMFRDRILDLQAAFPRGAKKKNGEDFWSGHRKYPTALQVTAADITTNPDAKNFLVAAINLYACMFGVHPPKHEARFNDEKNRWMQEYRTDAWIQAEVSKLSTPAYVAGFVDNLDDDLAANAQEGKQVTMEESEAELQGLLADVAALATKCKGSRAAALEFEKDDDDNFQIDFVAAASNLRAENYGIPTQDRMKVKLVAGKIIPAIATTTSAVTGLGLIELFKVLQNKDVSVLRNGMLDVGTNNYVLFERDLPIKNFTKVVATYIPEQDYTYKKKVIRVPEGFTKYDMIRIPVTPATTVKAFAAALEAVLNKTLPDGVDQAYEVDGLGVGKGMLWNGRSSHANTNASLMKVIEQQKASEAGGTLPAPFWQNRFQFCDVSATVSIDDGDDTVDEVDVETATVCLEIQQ
Description: Leishmania donovani Ubiquitin Activating Enzyme (LdE1). The class given is functional. The note with it: 30 µM.

For assay [3], the target named is AMP-activated protein kinase, AMPK (Homo sapiens) (UniProt P54646+O43741+P54619+Q9UGJ0+Q9Y478+Q13131+Q9UGI9). Description: AMP-dependent Kinase enzyme assay. An in vitro enzyme assay that detects ADP turnover that is directly proportional to AMPK activity. This uses naive AMPK that is activated during the assay with MK-8722. The class given is functional. The note with it: 30 µM.

The target of assay [4] is Sialic acid-binding Ig-like lectin 9 (Homo sapiens) (UniProt Q9Y336). Description: Hs-Siglec9 ALPHAscreen SOP 20170721. The note with it: 10 µM. In general terms: In Alpha technology, singlet oxygen from a donor bead excites a nearby acceptor bead.
Another assay concerns Trypanosoma cruzi. As to the kind of experiment: Trypanosoma cruzi phosphomannomutase and mannose-1-phosphate guanylyltransferase assay. The class given is functional. The following applies: 10 µM.
Assay [5] concerns the target T2, Arginase-2, mitochondrial (Homo sapiens) (UniProt P78540).
T2 sequence (whole entry): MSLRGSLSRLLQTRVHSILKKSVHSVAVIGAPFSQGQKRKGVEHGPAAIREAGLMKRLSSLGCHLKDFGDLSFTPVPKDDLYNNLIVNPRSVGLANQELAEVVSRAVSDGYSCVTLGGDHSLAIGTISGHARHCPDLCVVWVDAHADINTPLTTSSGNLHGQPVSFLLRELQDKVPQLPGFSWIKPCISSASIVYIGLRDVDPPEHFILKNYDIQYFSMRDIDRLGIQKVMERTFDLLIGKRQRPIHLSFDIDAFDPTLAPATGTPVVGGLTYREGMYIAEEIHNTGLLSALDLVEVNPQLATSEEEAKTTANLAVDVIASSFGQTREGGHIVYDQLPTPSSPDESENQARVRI
As to the kind of experiment: in vitro enzyme assay to detect the production of urea directly proportional to the activity of Arginase II. Further: in the data most compounds retested in dose-response had high values. The following applies: 33.3 µM. The format is functional.

Assay [6] deals with T3, Proteasome subunit beta (Trypanosoma cruzi) (UniProt O96673).
T3 sequence (whole entry): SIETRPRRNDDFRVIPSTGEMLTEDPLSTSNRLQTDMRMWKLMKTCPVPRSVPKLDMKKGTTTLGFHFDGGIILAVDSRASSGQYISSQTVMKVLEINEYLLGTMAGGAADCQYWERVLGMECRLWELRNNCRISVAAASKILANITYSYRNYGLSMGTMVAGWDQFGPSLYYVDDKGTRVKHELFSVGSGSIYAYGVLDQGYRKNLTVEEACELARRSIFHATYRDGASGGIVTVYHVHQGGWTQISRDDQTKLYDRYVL
Description: Trypanosoma cruzi proteasome chymotrypsin-like activity (TcProtChymo) assay. Further: in the data most compounds retested in dose-response had high values. The class given is functional. The following applies: 9.37 µM.

For another assay, the species on record is Homo sapiens. Description: To identify inhibition of the IFN signalling (Jak-Stat) pathway via expression of an eGFP reporter gene under the control of an IFN-stimulated response element (ISRE) containing MxA promoter. The following applies: 30 µM. The format is functional.
Assay [7] concerns the target T4, Tyrosyl-tRNA synthetase, putative (Trypanosoma cruzi (strain CL Brener)) (UniProt Q4DSP6).
T4 sequence (whole entry): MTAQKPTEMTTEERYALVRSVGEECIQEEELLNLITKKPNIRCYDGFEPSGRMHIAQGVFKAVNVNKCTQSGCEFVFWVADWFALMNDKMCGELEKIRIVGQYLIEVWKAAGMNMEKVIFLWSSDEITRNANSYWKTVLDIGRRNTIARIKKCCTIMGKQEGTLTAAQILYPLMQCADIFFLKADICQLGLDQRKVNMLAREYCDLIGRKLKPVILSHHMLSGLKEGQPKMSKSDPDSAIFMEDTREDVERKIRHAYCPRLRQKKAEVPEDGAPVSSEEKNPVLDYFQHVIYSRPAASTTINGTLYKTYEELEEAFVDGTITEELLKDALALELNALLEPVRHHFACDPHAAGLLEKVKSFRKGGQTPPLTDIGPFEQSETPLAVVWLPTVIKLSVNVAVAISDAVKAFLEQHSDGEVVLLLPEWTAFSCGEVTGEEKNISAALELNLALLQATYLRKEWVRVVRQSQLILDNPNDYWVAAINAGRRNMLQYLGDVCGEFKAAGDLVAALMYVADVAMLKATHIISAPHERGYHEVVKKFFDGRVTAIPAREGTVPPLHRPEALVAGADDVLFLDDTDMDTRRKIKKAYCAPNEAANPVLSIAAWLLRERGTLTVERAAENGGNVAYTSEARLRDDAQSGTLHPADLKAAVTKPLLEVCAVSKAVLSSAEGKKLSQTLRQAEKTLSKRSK
As to the kind of experiment: Trypanosoma cruzi tyrosyl tRNA synthetase (TcYRS) _High Tyrosine SOP. Further: in the data most compounds retested in dose-response had high values. The format is functional. The following applies: 30 µM.

The target of assay [8] is T4, Tyrosyl-tRNA synthetase, putative (Trypanosoma cruzi (strain CL Brener)). As to the kind of experiment: Trypanosoma cruzi tyrosyl tRNA synthetase (TcYRS) SOP. The format is functional. The following applies: 30 µM.
Assay [9] has as its target Chromo domain-containing protein 1 (Saccharomyces cerevisiae (strain ATCC 204508 / S288c) (Baker's yeast)) (UniProt P32657). As to the kind of experiment: ScCHD-1 Enzyme Inhibition Assay. Further: in the data most compounds retested in dose-response had high values. The following applies: 30 µM. The format is functional.

Chain of Chromo domain-containing protein 1 (Saccharomyces cerevisiae (strain ATCC 204508 / S288c) (Baker's yeast)) (P32657 whole entry, the tested form may be a part): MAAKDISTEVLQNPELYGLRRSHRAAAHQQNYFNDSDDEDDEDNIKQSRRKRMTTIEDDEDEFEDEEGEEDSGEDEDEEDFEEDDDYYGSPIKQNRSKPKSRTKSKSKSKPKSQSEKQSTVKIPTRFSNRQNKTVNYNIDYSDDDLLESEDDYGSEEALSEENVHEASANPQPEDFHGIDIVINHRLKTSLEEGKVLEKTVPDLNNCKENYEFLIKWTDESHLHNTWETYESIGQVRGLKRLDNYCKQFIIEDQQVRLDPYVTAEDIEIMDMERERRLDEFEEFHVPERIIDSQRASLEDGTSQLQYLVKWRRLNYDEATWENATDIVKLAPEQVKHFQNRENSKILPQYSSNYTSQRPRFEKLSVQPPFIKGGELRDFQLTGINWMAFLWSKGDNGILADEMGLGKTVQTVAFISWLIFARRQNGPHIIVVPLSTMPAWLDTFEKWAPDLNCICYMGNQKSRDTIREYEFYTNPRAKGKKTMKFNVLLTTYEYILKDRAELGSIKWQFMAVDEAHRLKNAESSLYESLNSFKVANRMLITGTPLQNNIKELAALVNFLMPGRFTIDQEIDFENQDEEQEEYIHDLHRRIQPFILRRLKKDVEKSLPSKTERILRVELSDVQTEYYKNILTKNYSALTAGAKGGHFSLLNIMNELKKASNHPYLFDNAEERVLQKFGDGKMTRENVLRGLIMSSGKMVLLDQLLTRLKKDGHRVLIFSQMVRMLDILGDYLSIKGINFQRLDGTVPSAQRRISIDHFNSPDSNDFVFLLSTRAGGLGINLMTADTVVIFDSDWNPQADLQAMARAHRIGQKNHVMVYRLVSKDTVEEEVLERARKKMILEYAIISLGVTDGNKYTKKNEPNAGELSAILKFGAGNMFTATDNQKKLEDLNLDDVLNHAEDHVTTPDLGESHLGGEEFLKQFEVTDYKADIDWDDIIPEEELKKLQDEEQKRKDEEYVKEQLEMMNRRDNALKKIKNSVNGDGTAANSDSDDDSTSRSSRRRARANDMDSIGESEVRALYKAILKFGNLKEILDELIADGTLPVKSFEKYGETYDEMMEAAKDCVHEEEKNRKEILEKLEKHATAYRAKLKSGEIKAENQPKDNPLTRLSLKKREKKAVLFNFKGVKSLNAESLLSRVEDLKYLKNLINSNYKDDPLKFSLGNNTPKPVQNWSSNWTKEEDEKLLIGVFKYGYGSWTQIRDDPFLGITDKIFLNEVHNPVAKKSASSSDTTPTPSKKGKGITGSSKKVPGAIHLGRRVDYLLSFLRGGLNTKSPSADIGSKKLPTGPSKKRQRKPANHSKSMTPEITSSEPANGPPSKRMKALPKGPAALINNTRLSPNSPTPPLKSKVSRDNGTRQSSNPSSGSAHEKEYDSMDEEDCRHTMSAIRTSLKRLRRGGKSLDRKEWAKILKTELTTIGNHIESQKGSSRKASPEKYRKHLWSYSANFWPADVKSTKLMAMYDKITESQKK
Chain of Protein translocase subunit SecA (Escherichia coli (strain K12)) (P10408 whole entry): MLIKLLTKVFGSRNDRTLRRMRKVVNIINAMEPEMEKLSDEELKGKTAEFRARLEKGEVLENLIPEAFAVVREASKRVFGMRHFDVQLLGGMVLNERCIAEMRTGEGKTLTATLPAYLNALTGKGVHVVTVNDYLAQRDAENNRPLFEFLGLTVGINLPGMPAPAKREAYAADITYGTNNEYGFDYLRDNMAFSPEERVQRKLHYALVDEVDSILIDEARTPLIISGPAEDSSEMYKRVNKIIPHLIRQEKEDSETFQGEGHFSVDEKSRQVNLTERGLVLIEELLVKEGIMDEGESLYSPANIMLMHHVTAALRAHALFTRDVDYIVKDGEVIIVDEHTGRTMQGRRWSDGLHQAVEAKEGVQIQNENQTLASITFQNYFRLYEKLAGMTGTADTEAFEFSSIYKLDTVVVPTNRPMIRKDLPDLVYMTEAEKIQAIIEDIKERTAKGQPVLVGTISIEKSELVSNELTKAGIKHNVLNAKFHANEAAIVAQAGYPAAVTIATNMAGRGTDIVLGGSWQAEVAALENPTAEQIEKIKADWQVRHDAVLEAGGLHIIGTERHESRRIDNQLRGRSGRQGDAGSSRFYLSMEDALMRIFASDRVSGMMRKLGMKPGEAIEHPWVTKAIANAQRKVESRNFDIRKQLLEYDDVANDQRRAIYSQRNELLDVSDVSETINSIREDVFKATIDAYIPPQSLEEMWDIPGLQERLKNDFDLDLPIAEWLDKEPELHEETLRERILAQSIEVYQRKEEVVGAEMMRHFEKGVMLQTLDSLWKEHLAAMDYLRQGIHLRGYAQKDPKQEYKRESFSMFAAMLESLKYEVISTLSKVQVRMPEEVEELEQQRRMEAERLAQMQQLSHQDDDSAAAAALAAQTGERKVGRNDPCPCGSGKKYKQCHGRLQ
Chain of Sialic acid-binding Ig-like lectin 9 (Homo sapiens) (Q9Y336 whole entry): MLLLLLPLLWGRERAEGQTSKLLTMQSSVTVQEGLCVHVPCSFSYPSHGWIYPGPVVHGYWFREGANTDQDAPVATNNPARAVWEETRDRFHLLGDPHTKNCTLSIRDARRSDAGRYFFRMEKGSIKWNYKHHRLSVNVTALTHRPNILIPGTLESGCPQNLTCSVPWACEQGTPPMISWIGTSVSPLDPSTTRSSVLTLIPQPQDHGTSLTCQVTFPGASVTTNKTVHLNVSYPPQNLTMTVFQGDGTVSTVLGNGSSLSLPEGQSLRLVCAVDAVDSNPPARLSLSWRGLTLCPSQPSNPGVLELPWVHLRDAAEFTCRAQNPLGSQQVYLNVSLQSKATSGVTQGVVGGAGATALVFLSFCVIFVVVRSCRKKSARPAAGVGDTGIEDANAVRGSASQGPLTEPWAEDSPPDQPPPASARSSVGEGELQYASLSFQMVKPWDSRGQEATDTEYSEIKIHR

Turning to `CN(C)CC1CN(c2ncnc3[nH]ccc23)CCO1` (stereo not drawn), the Percent Effect in [1] is -5.15%; in [2] it was 16.5%; in assay [3], 22%; in [4], 2.27%; in the assay on Trypanosoma cruzi, 0.103%; in [5] it was -1.94%. For the same compound, the Percent Effect in assay [6] was 13.9%; in the assay filed under Homo sapiens, 28.5%; in assay [7], 7.29%; in [8], 15.2%; in [9], -33%.
As to `CCc1ccc(CN2CCCC(CO)(CCOC)C2)cc1` (stereo not drawn), the Percent Effect in assay [1] was -2.06%; in assay [2], -5.41%; in [3], -3.48%; in assay [4] it was -7.57%; in the assay with Trypanosoma cruzi it was -4.79%; in assay [5] it was -6.7%. Moreover, the Percent Effect is -0.258% in [6]; -5.11% in the assay listed under Homo sapiens; -1.07% in assay [7]; 1.24% in [8]; 1.15% in assay [9].
In the case of `CCCn1c(C)c(CC(=O)N(C)CCOC)c2c1CC(C)(C)CC2=O`, the Percent Effect was -3.48% in assay [1]; 5.2% in [2]; 0.628% in assay [3]; 11.4% in assay [4]; 6.59% in the assay with Trypanosoma cruzi; -38.6% in [5]. Further, the Percent Effect in [6] is 3%; in the assay filed under Homo sapiens it was -27.9%; in assay [7], 6.45%; in assay [8], 8.64%; in assay [9], -8.76%.
As for `Cc1nccn1-c1nccnc1C1CCN(Cc2ccc(F)cc2)CC1`, the Percent Effect is -2.09% in [1]; 21.3% in assay [2]; 4.62% in [3]; -5.84% in [4]; 5.91% in the assay with Trypanosoma cruzi; -2.56% in [5]. Further, the Percent Effect in assay [6] is 15.2%; in the assay filed under Homo sapiens it was 7.46%; in assay [7], 4.25%; in assay [8], 16.7%; in assay [9] it was -4.22%.
For the compound `Cc1cc(CN2CCN(C(=O)CCc3cccc(F)c3F)CC2)on1`, the Percent Effect in assay [1] is 2.13%; in assay [2], 0%; in assay [3], -6.33%; in assay [4], 7.49%; in the assay on Trypanosoma cruzi, 5.99%; in [5] it was 10.9%. Also, the Percent Effect in assay [6] is 0.862%; in the assay filed under Homo sapiens, -0.409%; in [7] it was -0.529%; in assay [8] it was 4.88%; in [9], 0.403%.
Regarding `CCN(CC)C(=O)CN(C)C1CCc2ccccc21` (stereo not drawn), the Percent Effect was -0.321% in [1]; 18.4% in assay [2]; -0.859% in [3]; -2.93% in assay [4]; 3.57% with Trypanosoma cruzi; 3.83% in [5]. In addition, the Percent Effect was 18.7% in [6]; 11.3% in the assay listed under Homo sapiens; 8.33% in assay [7]; 21.9% in [8]; -9.79% in assay [9].
With `COc1ccc(C(C)=O)c(OCC(=O)NC(C)c2ccc(F)cc2)c1` (stereo not drawn), the Percent Effect in assay [1] is -0.739%; in assay [2], 10.8%; in [3], -5.53%; in assay [4], 8.21%; in the assay on Trypanosoma cruzi, 5.77%; in assay [5], 23.6%. Further, the Percent Effect in assay [6] was 9.19%; in the assay filed under Homo sapiens it was -11.8%; in assay [7], 0%; in [8] it was 11.1%; in [9], -6.76%.
As to `O=C(NCC1CC1)[C@H]1C[C@@H]2CCN(Cc3nccs3)C[C@@H]2O1`, the Percent Effect in [1] was -2.59%; in assay [2], 8.11%; in [3] it was 5.76%; in assay [4], -2.2%; in the assay on Trypanosoma cruzi it was 4.4%; in [5], -2.23%. Further, the Percent Effect is 20.7% in assay [6]; 17.8% in the assay filed under Homo sapiens; 8.65% in assay [7]; 15.4% in assay [8]; 2.01% in assay [9].
